Bioassay records from PubChem BioAssay.
Sm TGR inh = blocks Schistosoma mansoni thioredoxin glutathione reductase; Q962Y6; Potency, µM (doses to about 114 µM), for the others: at the top dose activity change, negative = inhibition, most hits filed as inhibitors; actives 3% (n = 360,000); purified TGR, DTNB reduction, TNB absorbance 405 nm; note: nearly all actives have a fitted effect of over 60% in size
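Kinetic colorimetric format: TGR-catalysed, NADPH-driven DTNB reduction monitored via TNB absorbance. Enzyme dispensed at 20 nM; compound exposure 15 min at room temperature before reaction start.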
RE007 growth inh = less growth of the S. pombe RE007 Vpr strain; S. pombe RE007 Vpr strain, BacTiter-Glo ATP luminescence, 24 h; Potency, µM (titrated, usually from 92.2 µM), for the others: at the highest dose activity change, negative = less growth, hits mostly inhibitors; actives 0.21% (n = 360,000); AID 651644; active = well fitted falling curve with a large enough effect; inconclusive = small, poorly fitted or top-dose-only effect; inactive = no such curve, though single readings can be large or run the other way; note: nearly all actives have a fitted effect of over 50% in size
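Fission yeast strain RE007, carrying one chromosomally integrated HIV-1 vpr copy, was seeded at OD 0.01 in PMG+AL medium with 23 nL pinned compound. After 24 h at 30 °C and 99% humidity, viability was read by BacTiter-Glo luminescence.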
AMA1-RON2 inh = inhibitors of Plasmodium falciparum AMA1-RON2 interaction | AlphaScreen AMA1-biotinylated RON2 peptide binding | Potency, µM (titrated, usually from 58.2 µM), for inactives: top-dose activity change, negative = inhibition, usual class: inhibitors | actives 0.2% (n = 360,000) | AID 720542;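 note: 0% = vehicle wells and -100% = peptide control; nearly all actives have a fitted effect of over 45% in size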
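AMA1 (3D7) with his tag at 25 nM final met compounds first, then biotinylated RON2 peptide at 25 nM; detection used donor plus acceptor beads, 10 µg/mL apiece, read by AlphaScreen after 30 min at room temperature.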
LmPK inh = inhibitors of Leishmania mexicana pyruvate kinase; Q27686; purified LmPK, Kinase-Glo ATP luminescence, 1 h; Potency, µM (highest dose often 57.5 µM), inactives show top-dose activity change, negative = inhibition, most hits filed as inhibitors; actives 0.37% (n = 290,000)
Target sequence (Q27686 whole entry, looked up): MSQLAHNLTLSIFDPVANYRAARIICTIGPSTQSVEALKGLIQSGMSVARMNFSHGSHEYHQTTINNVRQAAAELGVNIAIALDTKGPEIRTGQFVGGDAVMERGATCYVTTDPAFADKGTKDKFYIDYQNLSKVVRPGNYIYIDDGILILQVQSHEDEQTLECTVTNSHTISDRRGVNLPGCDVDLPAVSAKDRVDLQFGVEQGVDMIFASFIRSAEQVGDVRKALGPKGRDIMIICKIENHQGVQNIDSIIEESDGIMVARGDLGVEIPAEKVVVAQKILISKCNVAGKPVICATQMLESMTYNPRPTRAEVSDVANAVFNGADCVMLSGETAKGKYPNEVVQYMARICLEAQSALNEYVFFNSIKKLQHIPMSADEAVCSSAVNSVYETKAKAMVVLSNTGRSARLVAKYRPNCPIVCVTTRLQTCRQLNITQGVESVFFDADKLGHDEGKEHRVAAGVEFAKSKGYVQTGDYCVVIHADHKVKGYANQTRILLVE
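In 50 mM imidazole pH 7.2 with 7 mM MgCl2, LmPK (0.1 nM) turned over PEP (0.5 mM) and ADP (0.1 mM) for 1 h at room temperature. Luciferase read-out of ATP.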
TbPYK inhibitor = T. brucei pyruvate kinase inhibition | TbPYK enzyme, Kinase-Glo Plus ATP luminescence, 45 min | Potency, µM (doses to about 76.8 µM), inactives show at the top dose activity, negative = inhibition, usual class: inhibitors | actives 0.12% (n = 410,000) | AID 624173; note: nearly all actives have a fitted effect of over 50% in size
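Glycolytic pyruvate kinase of T. brucei was incubated with substrate, test compound and 130 uM ADP for 45 minutes at room temperature. Luminescent Kinase-Glo Plus signal was measured after 10 minutes.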
Numbers without * were called inactive; ? = inconclusive; / = no result given; [ ] = dose if it differs, or a comment. This is a sample that favours compounds with a hit; in the whole collection about 3.2% have one here. Unless noted, calls come from the whole dose curve; as a rule, active = well fitted curve in the direction sought with a large enough effect; inconclusive = small, poorly fitted or top-dose-only effect, or another doubt; inactive = no such curve, though single readings can be large; an effect the other way counts as inactive or inconclusive. Unless noted, % is set by controls: 0 for no effect and ±100 for the full control effect; potency is the fitted concentration of half-maximal effect.

SMILES	Sm TGR inh	RE007 growth inh	AMA1-RON2 inh	LmPK inh	TbPYK inhibitor
O=[N+]([O-])c1nn(-c2ccc3c(c2)OCCO3)n(O)c1=NCCC1=CCCCC1	25µM*	25%	?	2%	-2%
Cc1ccc(C(=O)/C=C/c2ccc(-c3ccc(C)cc3)o2)cc1	?	4%	-6%	-20%	-13%
COc1c(C)cc(C(=O)C2CCCN(C3CCOCC3)C2)cc1C (stereo not drawn)	13µM*	1%	4%	3%	2%
COc1ccc(-c2nc3scc(CCNS(=O)(=O)c4ccc(Oc5ccccc5)cc4)n3n2)cc1OC	-2%	/	/	/	1%
Cc1nc(CCNC(=O)CC2C(=O)NCCN2Cc2ccoc2)nc2c1CCCC2 (stereo not drawn)	28µM*	6%	19%	-2%	5%
O=C(Cn1cnc2sc(-c3ccccc3)cc2c1=O)NCc1ccco1	13µM*	-8%	-16%	2%	?
CCOc1ccc(N2C(=O)NC(=O)/C(=C\c3cc(OC)c(OC)cc3[N+](=O)[O-])C2=O)cc1	?	1%	2%	14%	?
Cc1nc2cc(-c3ccccc3)nn2c(C)c1CCC(=O)NCCc1ccccc1	-2%	/	/	/	3%
CCN1CCN(c2cc3c(cc2F)c(=O)c(S(=O)(=O)c2cc(C)cc(C)c2)cn3CC)CC1	3%	/	/	/	5%
CCSC1=NC2(CCN(C(=O)NC3CCCCC3)CC2)N=C1c1ccc(Cl)cc1	27%	/	/	/	2%
Cc1ccc([C@@H]2[C@@H]3C(=O)N(C)C(=O)[C@@H]3[C@]3(C)C(=O)N(Cc4ccccc4)CC(=O)N23)o1	45µM*	-5%	17%	-6%	-15%
Cc1ccc(N(CC(O)COCc2ccco2)S(=O)(=O)c2ccc(C)cc2)cc1 (stereo not drawn)	8.9µM*	-5%	-29%	4%	-6%
CCOc1ccc2c(c1)c(C(C)=O)c(C)n2-c1ccccc1	23%	-26%	-20%	1%	-4%
Nc1ccccc1C(=O)/C=C/c1ccc2c(c1)OCO2	3%	?	?	14µM*	2%
O=[N+]([O-])c1cc(S(=O)(=O)/N=C(/c2ccccc2)N2CCOCC2)ccc1Cl	45µM*	-12%	-14%	0%	1%
CC#CCN1c2ccccc2[C@]23C[C@@H](C(=O)OC)N(C(=O)CC(C)C)C2=NC(C(=O)OC)=C(C(=O)OC)[C@H]13	/	/	/	-2%[11.5 µM]	/
COc1nccnc1NS(=O)(=O)c1ccc(NC(=S)NC(=O)c2ccccc2F)cc1	?	-15%	2%	-3%	2%
CC/C=C\C/C=C\C/C=C\CCCCCCCC(=O)O	35µM*	-8%[18.4 µM]	13%	/	-11%
CCOc1ccc(CCNC(=O)CCCn2c(=O)c3cccn3c3cccnc32)cc1	4%	/	/	/	6%
Cc1nc2cc(-c3cccc(F)c3)nn2c(C)c1CCC(=O)NCCc1ccccc1	22µM*	/	/	/	-4%
Oc1ccc2c3c1O[C@H]1[C@@H](O)CC[C@@]4(O)[C@@H](C2)N(CC2CCC2)CC[C@]314	-11%	-21%	8%	/	-6%
O=c1[nH]c(Nc2ccccc2)cc2cc(Br)ccc12	/	3%	20%	/	-2%
Cn1c(N=Nc2ccc(N3CCOCC3)cc2)[n+](C)c2ccccc21	/	18µM*	?	11µM*	?
COc1ccc2c(/C=N/NS(=O)(=O)c3ccc(C)cc3)c[nH]c2c1	14µM*	9%	-18%	-14%	-13%
Cc1ccc(C)c(N2CCN(C(=O)CCS(=O)(=O)c3cccc4nonc34)CC2)c1	35µM*	-6%	-4%	4%	5%
SMILES	Sm TGR inh	RE007 growth inh	AMA1-RON2 inh	LmPK inh	TbPYK inhibitor
CN1CCc2nc(SCc3ccccc3Br)c(C#N)cc2C1	22µM*	-21%	-11%	-2%	-10%
O=C(c1ccccc1)n1nnc2ccccc21	16µM*	2%	-3%	1%	-9%
Clc1ccc2c(SCC3CO3)c3ccccc3nc2c1 (stereo not drawn)	/	1µM*	10%	/	-20%
COc1ccc(C(=O)/C=C/C(=O)N(CC(=O)NC2CCCCC2)Cc2ccc(F)cc2)c(O)c1	3.5µM*	-4%	-16%	1%	-19%
COc1ccc(-c2ccc(CCC(=O)O)n2CC(C)C)cc1	10µM*	-2%	-7%	6%	-9%
CC1=C(c2ccc(C)cc2)S(=O)(=O)N(Cc2ccc(C(=O)NCc3cccc(C)c3)cc2)C1=O	-2%	/	/	/	2%
COc1ccc2ncc3c(-c4ccc(C)c(C)c4)nn(CC(=O)Nc4ccccc4)c3c2c1	33%	/	/	/	-2%
CC1(C)CC2CC(C)(CN2S(=O)(=O)c2cccc(C(N)=O)c2)C1 (stereo not drawn)	4%	2%	-8%	/	-7%
Cc1oc(-c2cccs2)[n+]([O-])c1C	-31%	9%	-13%	-6%	-4%
Cc1[nH]n(-c2ccccc2)c(=O)c1C(C[N+](=O)[O-])c1ccc(Br)cc1 (stereo not drawn)	?	10µM*	-9%	4%	-11%
CCOP(=O)(OCC)C(NS(=O)(=O)c1ccccc1)C(Cl)(Cl)Cl (stereo not drawn)	14µM*	11%	5%	3%	2%
c1ccc(Cc2ccc(OCCN3CCOCC3)cc2)cc1	6%	-4%	-9%	-7%	-12%
COc1ccc(-c2n[nH]c(=S)n2-c2ccc3c(c2)OCCO3)cc1OC	6%	4%	84%	?	?
Oc1ccc(NCc2ccc(OCc3ccccc3Cl)cc2)cc1	35µM*	/	/	/	-22%
CCCNC(=O)c1nnsc1S(=O)(=O)c1ccc(Cl)cc1	0.32µM*	11µM*	1%	0%	3%
CCCOc1ccc(C(O)(CCC)CCN2CCCCC2)cc1 (stereo not drawn)	32µM*	-10%	-4%	1%	-7%
COc1ccc(C(=O)c2nc3ccccc3n2C(C)C)cc1OC	28%	-3%	14%	1%	4%
NNC(=O)c1c(O)c2cccc3c2n(c1=O)CCC3	32µM*	4%	41%	6%	14%
Cc1ccc(C)c(NC(=O)c2cc3ccccn3n2)c1	-2%	-9%	6%	-25%	-5%
CC(=O)Oc1cccc(N2C(=O)C3C4C=CC(C4=C(C)C)C3C2=O)c1 (stereo not drawn)	-24%	35µM*	-2%	-1%	-23%
CCOc1ccc(N(Cc2cc3cc(C)ccc3[nH]c2=O)C(=O)c2cccc(Cl)c2)cc1	10%	/	/	/	4%
O=C(CSc1ccc(-c2cccnc2)nn1)Nc1ccccc1F	-26%	7%	-8%	-4%	1%
CCC(C)(C)n1nnnc1C(c1ccc2ncccc2c1)N1CCN(c2ccc(O)cc2)CC1 (stereo not drawn)	50µM*	5%	-22%	?	-22%
O=C1C(=Cc2cccs2)C(=O)c2ccccc21	-12%	/	-16%	14µM*	-19%
S=c1[nH]nc(CSCc2ccccc2Cl)n1C1CCCCC1	11%	35%	24%	?	?
CC(C)c1nn2c(=O)cc(COC(=O)c3ccc(NC(=O)COc4ccccc4)cc3)nc2s1	10%	/	/	/	-6%
Cc1ccc(-c2csc(Nc3ccc(S(N)(=O)=O)cc3)n2)o1	1.8µM*	2%	4%	-2%	-19%
